Data reported in PubChem BioAssay (NCATS).
Results filed as inconclusive are left out. Activity calls are given as the source filed them. Unless noted, calls come from the whole dose curve; as a rule, active = well fitted curve in the direction sought with a large enough effect; inconclusive = small, poorly fitted or top-dose-only effect, or another doubt; inactive = no such curve, though single readings can be large; an effect the other way counts as inactive or inconclusive.

Legend:
[1] = target: Rap guanine nucleotide exchange factor 3 (Homo sapiens) (UniProt O95398); assay: Confirmatory qHTS for antagonist of cAMP-regulated guanine nucleotide exchange factor 3 (EPAC1) (AID 1645880); conditions: EPAC1 Rap1B-BODIPY-GDP exchange, fluorescence; activity, negative = inhibition: at 115 µM (top of the series); note: nearly all actives have a fitted effect of over 55% in size; note: potency is the fitted concentration of half-maximal effect;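 for activity, negative = inhibition: plate controls were DMSO only for no effect and full effect of the ATA control for full effect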
In short: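 Released BODIPY-GDP fluoresces less than Rap1-bound BODIPY-GDP; the signal is followed at 480/540 nm at 5-min intervals over 30 min, after 5 min at room temperature. Reactions contain 100 nM EPAC1, 250 nM RAP1B-BODIPY-GDP and 50 uM GDP; results are normalized to ATA and DMSO.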

[2] = target: Rap guanine nucleotide exchange factor 3 (Homo sapiens) (UniProt O95398); assay: Confirmatory qHTS for agonist of cAMP-regulated guanine nucleotide exchange factor 3 (EPAC1) (AID 1645881); conditions: EPAC1 Rap1B BODIPY-GDP exchange fluorescence; series mostly up to 154 µM; note: nearly all actives have a fitted effect of over 75% in size; note: potency is the fitted concentration of half-maximal effect;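 for activation: EPAC1 catalysed release of BODIPY-GDP from Rap1B seen as fluorescence loss; 100% = effect of cAMP agonist control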
[3] = target: Rap guanine nucleotide exchange factor 4 (Homo sapiens) (UniProt Q8WZA2); assay: Confirmatory qHTS for agonist of cAMP-regulated guanine nucleotide exchange factor 4 (EPAC2) (AID 1645884); conditions: EPAC2 GEF activity, Rap1B-BODIPY-GDP fluorescence; series mostly up to 154 µM;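 note: nucleotide exchange releases bodipy-GDP from Rap1 and this lowers its fluorescence; nearly all actives have a fitted effect of over 65% in size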; note: potency is the fitted concentration of half-maximal effect; for activation: % is set by controls: 0 for no effect and ±100 for the full control effect
[4] = target: Rap guanine nucleotide exchange factor 3 (Homo sapiens) (UniProt O95398); assay: Counterscreen qHTS for agonist of cAMP-regulated guanine nucleotide exchange factor 3 (EPAC1) (AID 1645889); conditions: EPAC1 Rap1B-BODIPY-GDP exchange, fluorescence; series mostly up to 154 µM; note: nearly all actives have a fitted effect of over 40% in size; note: potency is the fitted concentration of half-maximal effect; for activation: % of control where 0% means no effect
In short: (§1)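 Rap1B-BODIPY-GDP 250 nM + GDP 50 uM; cpds 7-pt, final 9.74 nM–152 uM (activator mode) or from 7.32 nM upwards (inhibitor mode); RT; FI 480/540 nm at 5 and 30 min, then ± cAMP, reread.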

[5] = target: Rap guanine nucleotide exchange factor 4 (Homo sapiens) (UniProt Q8WZA2); assay: Confirmatory qHTS for antagonist of cAMP-regulated guanine nucleotide exchange factor 4 (EPAC2) (AID 1645885); conditions: EPAC2 Rap1B-BODIPY-GDP exchange fluorescence, biochemical; series mostly up to 12.7 µM; note: % is set by controls: 0 for no effect and ±100 for the full control effect; nearly all actives have a fitted effect of over 25% in size
[6] = target: Lysosomal acid glucosylceramidase (Homo sapiens) (UniProt P04062); assay: Glucocerebrosidase-p2 (AID 348; in the data active = potency below about 10 µM; note: potency is the fitted concentration of half-maximal effect); conditions: purified GBA, blue fluorogenic substrate, 40 min
In short: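 Normal human glucocerebrosidase (0.2 nM) with blue fluorogenic substrate (80 uM final) in citrate/phosphate pH 5.9 with 10mM sodium taurocholate, 0.01% tween-20; 40 min RT, NaOH/glycine stop; fluorescence Ex 365/Em 440; AC50 from a titration from 0.6 nM upwards.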

[7] = AP1 Signaling Pathway (AID 357; active = well fitted curve in either direction with a large enough effect, not every such curve was filed as active;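 note: ME-180 reporter cells stimulated with EGF at its EC50 level; % is set by controls: 0 for no effect and ±100 for the full control effect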); conditions: ME-180 (cervical carcinoma) AP-1-bla reporter, EGF-induced, beta-lactamase ratio, 5 h; at 7.69 µM (top of the series) unless noted
In short: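 Cells are seeded overnight, exposed to compound titrations and an EC50 level of EGF for 5 hours at 37 °C, then loaded with CCF4 dye for 2.5 hours. Beta-lactamase activity under the AP-1 element is read as a blue/green ratio.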

[8] = target: Cytochrome P450 1A2 (Homo sapiens) (UniProt P05177); assay: p450-cyp1a2 (AID 410; calls by dose curve; note: potency is the fitted concentration of half-maximal effect); conditions: recombinant CYP1A2, luciferin-ME demethylation, luminescence; series mostly up to 57 µM
In short: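 Read-out is luminescence from luciferin produced by CYP1A2 demethylation of Luciferin-ME (100uM, at Km). Detection reagent stopped the 60 min NADPH-dependent reaction; signals were normalized to 57 uM furafylline.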

[9] = NFAT Signaling Pathway (AID 444; active = well fitted curve in either direction with a large enough effect, not every such curve was filed as active;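 note: carbachol stimulus at about its EC50 of 1 µM final; % is set by controls: 0 for no effect and ±100 for the full control effect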); conditions: Jurkat NFAT-bla M1, carbachol, beta-lactamase ratio, 5 h; at 7.69 µM (top of the series) unless noted
In short: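 Read-out: CCF4 FRET ratio (460 nm/530 nm) after 1 h RT dye loading, used for %activity and AC50 from titration series. Cells: Jurkat NFAT-β-lactamase/M1 line, treated with compound plus 1 uM carbachol for 5 h, 37 °C.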

[10] = target: Glucocorticoid receptor (Homo sapiens) (UniProt P04150); assay: GR-GFP Redistribution (AID 450;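 active = compounds whose dose series gives a full or clear partial fitted curve of increased nuclear translocation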; note: potency is the fitted concentration of half-maximal effect); conditions: U2OS GR-GFP nuclear translocation, laser cytometry, 2 h
[11] = target: Glucocorticoid receptor (Homo sapiens) (UniProt P04150); assay: GR-EFC Redistribution (AID 451; calls by dose curve; note: potency is the fitted concentration of half-maximal effect); conditions: CHO-K1 GR-EFC translocation, beta-gal luminescence, 2 h
In short: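 Translocation of GR-ED fusion to nuclear EA restores b-gal, read by luminescence after 1 h room-temperature detection. Engineered CHO-K1 biosensor cells, 1,000/well, exposed 2 h at 37 C to titrations up to 46 uM final.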

[12] = target: Mitogen-activated protein kinase 10 (Mus musculus) (UniProt Q61831); assay: JNK3 AlphaScreen Assay (AID 530; active = well fitted curve in either direction with a large enough effect, not every such curve was filed as active;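 note: kinase came from lysate of stimulated human HepG2 cells; signal reports phosphorylation of biotinylated GST-cJun 1-79 at Ser73 with 10 µM ATP; % is set by controls: 0 for no effect and ±100 for the full control effect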); conditions: JNK3 lysate, c-Jun phosphorylation; series mostly up to 57.1 µM
In short: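 Kinase buffer: 20 mM Tris-HCl pH 7.6, 10 mM MgCl2, 1 mM DTT, 0.1 mM Na3VO4, 0.01% Tween-20; ATP 10 uM. Substrate biotin-GST-cJun(1-79), enzyme from activated HepG2 lysates. Detection by Ser73 phospho-antibody AlphaScreen.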

[13] = target: Cytochrome P450 2C9 (Homo sapiens) (UniProt P11712); assay: qHTS Assay for Inhibitors and Substrates of Cytochrome P450 2C9 (AID 883); conditions: recombinant CYP2C9, luciferin-H luminescence, 60 min; series mostly up to 57.1 µM; note: % is set by controls: 0 for no effect and ±100 for the full control effect; nearly all actives have a fitted effect of over 60% in size
In short: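 Luminescent read-out of deoxyluciferin hydroxylation, normalized to 57uM sulphaphenazole (AC100). Reaction: 10nM enzyme, 100uM Luciferin-H (equal to KM), 25mM KPO4, 10 min compound preincubation, then 60 min with NADPH regeneration, both at 37C.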

[14] = target: Cytochrome P450 2D6 (Homo sapiens) (UniProt P10635); assay: qHTS Assay for Inhibitors and Substrates of Cytochrome P450 2D6 (AID 891); conditions: recombinant CYP2D6, luciferin-ME EGE luminescence; series mostly up to 57.1 µM;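 note: luciferin methyl ether substrate demethylated by CYP2D6 with NADPH regeneration; % is set by controls: 0 for no effect and ±100 for the full control effect; nearly all actives have a fitted effect of over 60% in size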
In short: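 Luminescent read-out of luciferin formed by 5 nM human CYP2D6 demethylating 30 uM Luciferin-ME EGE (Km level) over 60 min at room temperature after NADPH regeneration addition. Data normalized to full inhibition by 1.43 uM quinidine.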

[15] = target: Cytochrome P450 2C19 (Homo sapiens) (UniProt P33261); assay: qHTS Assay for Inhibitors and Substrates of Cytochrome P450 2C19 (AID 899); conditions: recombinant CYP2C19, luciferin-H EGE luminescence; series mostly up to 57.1 µM; note: potency is the fitted concentration of half-maximal effect; nearly all actives have a fitted effect of over 60% in size
In short: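 Luminescence readout of luciferin formed from 10uM Luciferin-H EGE (KM level) by 5 nM CYP2C19 in 50mM KPO4. 60 min NADPH-driven reaction at 37C after 10 min compound preincubation; data scaled to 57uM ketoconazole inhibition.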

[16] = target: Ubiquitin carboxyl-terminal hydrolase 1 (Homo sapiens) (UniProt O94782); assay: Inhibitors of USP1/UAF1: Pilot qHTS (AID 504865); conditions: purified USP1/UAF1, Ub-rhodamine cleavage fluorescence; series mostly up to 54.9 µM;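 note: rhodamine fluorescence freed from ubiquitin-rhodamine substrate followed over time; top concentration of the series differs between compounds; % is set by controls: 0 for no effect and ±100 for the full control effect; nearly all actives have a fitted effect of over 35% in size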
In short: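 Deubiquitinase activity followed as kinetic rhodamine fluorescence release from 150 nM Ub-Rho. 1 nM USP1/UAF1 with compound, after 15 min room-temperature preincubation, in HEPES pH 7.8 buffer containing TCEP, EDTA, BSA and Tween-20.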

[17] = target: Tumor susceptibility gene 101 protein (Homo sapiens) (UniProt Q99816); assay: qHTS Assay for Iinhibitors of HIV-1 Budding by Blocking the Interaction of PTAP/TSG101: Hit Validation (AID 651600); conditions: PTAP peptide/TSG101 UEV interaction, biochemical assay; series mostly up to 57.5 µM; note: potency is the fitted concentration of half-maximal effect; nearly all actives have a fitted effect of over 70% in size
In short: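 FITC-PTAP peptide (50 nM final) binding to Tsg101 binding domain (10 uM final) was measured by polarization after 20 min at r.t. with compounds, in 10 mM HEPES pH 7.5 buffer with 0.15 M NaCl and 0.01% Tween 20.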

[18] = target: Rap guanine nucleotide exchange factor 3 (Homo sapiens) (UniProt O95398); assay: Counterscreen qHTS for antagonist of cAMP-regulated guanine nucleotide exchange factor 3 (EPAC1) (AID 1645888); conditions: Rap1B-BODIPY-GDP nucleotide exchange, fluorescence; series mostly up to 154 µM; note: % of control where 0% means no effect
In short: as §1

Chain of Rap guanine nucleotide exchange factor 3 (Homo sapiens) (O95398 whole entry, looked up): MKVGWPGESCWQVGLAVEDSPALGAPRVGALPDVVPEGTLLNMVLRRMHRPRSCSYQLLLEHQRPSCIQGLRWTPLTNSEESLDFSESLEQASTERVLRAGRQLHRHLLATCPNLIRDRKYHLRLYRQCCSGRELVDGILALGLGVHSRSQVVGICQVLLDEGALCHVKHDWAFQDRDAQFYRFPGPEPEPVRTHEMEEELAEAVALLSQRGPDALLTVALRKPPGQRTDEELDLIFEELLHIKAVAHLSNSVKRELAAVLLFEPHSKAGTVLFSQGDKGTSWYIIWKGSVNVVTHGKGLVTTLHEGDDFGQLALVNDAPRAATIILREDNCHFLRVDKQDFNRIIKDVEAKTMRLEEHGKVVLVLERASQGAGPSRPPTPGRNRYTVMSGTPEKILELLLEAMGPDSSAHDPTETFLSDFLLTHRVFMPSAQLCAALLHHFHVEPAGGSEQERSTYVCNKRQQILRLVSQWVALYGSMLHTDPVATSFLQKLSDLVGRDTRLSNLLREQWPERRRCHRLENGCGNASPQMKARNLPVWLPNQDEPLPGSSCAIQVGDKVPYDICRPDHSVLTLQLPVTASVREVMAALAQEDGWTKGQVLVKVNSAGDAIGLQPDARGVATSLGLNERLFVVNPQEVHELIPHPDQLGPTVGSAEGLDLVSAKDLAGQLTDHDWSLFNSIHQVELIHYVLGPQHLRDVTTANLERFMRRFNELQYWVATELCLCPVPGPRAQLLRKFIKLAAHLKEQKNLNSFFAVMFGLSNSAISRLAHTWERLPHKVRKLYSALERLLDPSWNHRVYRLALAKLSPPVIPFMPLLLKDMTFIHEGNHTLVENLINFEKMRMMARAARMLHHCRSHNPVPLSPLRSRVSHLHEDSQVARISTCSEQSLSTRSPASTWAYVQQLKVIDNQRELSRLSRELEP
Chain of Rap guanine nucleotide exchange factor 4 (Homo sapiens) (Q8WZA2 whole entry, looked up): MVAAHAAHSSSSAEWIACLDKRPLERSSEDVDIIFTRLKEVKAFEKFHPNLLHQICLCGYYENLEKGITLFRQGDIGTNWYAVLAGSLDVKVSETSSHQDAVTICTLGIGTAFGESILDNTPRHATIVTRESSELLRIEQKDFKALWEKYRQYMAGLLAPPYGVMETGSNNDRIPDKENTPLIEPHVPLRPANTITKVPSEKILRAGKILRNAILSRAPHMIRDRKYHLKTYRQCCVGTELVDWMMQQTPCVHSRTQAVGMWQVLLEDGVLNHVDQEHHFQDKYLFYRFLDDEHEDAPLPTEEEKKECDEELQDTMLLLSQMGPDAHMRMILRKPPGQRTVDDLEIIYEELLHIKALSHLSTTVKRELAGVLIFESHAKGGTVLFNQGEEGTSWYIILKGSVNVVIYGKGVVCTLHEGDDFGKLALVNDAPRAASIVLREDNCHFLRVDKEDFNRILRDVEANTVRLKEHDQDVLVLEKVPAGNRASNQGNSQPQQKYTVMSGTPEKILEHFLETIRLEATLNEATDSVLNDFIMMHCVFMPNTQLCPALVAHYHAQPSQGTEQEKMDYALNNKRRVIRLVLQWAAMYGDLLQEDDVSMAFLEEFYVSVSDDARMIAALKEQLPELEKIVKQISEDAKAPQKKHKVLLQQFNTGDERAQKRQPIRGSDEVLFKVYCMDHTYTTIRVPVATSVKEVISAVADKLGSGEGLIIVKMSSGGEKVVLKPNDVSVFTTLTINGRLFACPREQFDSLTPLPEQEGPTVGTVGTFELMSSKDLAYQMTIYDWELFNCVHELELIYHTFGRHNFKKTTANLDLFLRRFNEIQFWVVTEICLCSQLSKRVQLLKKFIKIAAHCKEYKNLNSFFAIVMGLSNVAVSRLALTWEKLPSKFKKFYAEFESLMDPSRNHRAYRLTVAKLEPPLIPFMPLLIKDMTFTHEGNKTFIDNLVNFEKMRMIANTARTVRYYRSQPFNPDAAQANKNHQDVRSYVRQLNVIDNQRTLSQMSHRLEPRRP
Chain of Glucocorticoid receptor (Homo sapiens) (P04150 whole entry, looked up, the tested form may be a part): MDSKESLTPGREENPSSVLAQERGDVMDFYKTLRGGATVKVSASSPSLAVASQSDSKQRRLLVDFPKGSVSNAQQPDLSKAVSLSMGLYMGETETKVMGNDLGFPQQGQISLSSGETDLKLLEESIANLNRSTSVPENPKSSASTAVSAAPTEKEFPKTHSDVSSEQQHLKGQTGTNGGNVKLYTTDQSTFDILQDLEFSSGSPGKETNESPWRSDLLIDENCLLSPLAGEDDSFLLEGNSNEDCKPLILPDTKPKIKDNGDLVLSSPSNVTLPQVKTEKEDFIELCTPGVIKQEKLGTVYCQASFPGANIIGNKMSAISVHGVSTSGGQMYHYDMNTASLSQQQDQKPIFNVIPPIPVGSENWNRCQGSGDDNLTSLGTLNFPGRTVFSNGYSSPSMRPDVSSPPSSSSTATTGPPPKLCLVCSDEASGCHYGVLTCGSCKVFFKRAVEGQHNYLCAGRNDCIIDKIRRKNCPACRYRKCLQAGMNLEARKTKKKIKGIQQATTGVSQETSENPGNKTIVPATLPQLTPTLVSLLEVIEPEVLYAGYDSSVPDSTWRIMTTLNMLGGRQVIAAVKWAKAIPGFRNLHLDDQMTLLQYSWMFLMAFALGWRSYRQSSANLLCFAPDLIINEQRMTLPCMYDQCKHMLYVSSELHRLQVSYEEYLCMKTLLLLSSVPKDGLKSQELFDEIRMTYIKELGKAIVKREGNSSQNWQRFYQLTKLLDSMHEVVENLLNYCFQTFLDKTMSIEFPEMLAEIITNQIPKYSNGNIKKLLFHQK
Chain of Tumor susceptibility gene 101 protein (Homo sapiens) (Q99816 whole entry, looked up, the tested form may be a part): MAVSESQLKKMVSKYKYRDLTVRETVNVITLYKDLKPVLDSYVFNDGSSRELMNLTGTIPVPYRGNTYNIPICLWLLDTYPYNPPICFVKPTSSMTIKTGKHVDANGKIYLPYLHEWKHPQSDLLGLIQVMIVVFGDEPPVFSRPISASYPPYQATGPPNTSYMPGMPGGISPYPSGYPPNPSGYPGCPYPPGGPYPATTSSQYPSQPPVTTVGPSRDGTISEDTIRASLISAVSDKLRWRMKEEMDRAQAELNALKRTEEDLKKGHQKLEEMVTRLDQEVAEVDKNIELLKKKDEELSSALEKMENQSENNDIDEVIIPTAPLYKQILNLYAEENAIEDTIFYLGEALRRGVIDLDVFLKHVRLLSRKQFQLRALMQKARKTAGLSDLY
Chain of Lysosomal acid glucosylceramidase (Homo sapiens) (P04062 whole entry, looked up): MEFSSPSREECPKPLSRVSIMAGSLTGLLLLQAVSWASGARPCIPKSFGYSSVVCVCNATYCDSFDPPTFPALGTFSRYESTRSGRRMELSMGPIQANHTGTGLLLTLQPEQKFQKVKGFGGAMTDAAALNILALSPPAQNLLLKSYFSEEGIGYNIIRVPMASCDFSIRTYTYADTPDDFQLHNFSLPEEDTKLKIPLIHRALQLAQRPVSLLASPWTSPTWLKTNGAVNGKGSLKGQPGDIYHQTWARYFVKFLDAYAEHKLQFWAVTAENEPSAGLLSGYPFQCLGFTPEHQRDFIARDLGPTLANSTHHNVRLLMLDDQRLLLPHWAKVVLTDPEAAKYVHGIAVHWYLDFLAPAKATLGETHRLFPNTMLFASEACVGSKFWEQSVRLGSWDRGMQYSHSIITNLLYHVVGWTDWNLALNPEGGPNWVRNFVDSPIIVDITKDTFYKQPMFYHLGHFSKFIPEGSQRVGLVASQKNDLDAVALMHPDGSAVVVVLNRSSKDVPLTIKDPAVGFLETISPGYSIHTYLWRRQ
Chain of Cytochrome P450 1A2 (Homo sapiens) (P05177 whole entry, looked up): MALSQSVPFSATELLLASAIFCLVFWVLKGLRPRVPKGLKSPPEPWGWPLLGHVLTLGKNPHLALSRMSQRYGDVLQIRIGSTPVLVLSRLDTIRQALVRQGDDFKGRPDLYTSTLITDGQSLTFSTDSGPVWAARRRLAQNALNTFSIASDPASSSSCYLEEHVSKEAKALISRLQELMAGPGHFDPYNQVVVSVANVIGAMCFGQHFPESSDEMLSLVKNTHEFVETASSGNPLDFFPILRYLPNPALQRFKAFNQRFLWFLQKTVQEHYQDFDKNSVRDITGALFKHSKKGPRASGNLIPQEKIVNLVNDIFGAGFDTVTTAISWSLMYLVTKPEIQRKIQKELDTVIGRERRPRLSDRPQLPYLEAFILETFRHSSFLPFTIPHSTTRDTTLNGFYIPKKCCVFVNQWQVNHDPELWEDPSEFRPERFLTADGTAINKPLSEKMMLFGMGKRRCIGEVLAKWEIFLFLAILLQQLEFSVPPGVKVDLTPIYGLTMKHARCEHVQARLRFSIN
Chain of Cytochrome P450 2C19 (Homo sapiens) (P33261 whole entry, looked up): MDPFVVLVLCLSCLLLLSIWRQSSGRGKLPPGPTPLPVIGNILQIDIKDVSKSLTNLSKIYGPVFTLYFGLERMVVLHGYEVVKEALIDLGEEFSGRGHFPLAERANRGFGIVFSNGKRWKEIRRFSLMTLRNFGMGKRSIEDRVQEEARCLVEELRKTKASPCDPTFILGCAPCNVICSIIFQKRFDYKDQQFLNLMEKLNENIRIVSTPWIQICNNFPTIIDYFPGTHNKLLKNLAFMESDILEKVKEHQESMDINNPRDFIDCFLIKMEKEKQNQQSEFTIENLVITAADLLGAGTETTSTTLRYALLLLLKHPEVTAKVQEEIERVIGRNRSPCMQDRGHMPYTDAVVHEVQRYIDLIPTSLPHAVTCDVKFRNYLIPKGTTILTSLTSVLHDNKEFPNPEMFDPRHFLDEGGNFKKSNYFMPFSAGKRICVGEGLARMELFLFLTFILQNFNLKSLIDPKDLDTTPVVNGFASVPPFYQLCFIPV

COC(=O)c1cc(C(=O)OC)n(Cc2ccc(F)cc2)c1C
inactive: Potency [1] | Potency [2] | Potency [3] | Potency [4]

Cc1ccc(C(=O)C=Cc2ccc3c(c2)OCO3)c(C)c1
inactive: Potency [1] | Potency [2] | activation [3] -0.688% [at 17.1 µM, percent relative to cAMP agonist control] | activation [4] 12.3% [at 30.8 µM]

CSc1ccc(S(=O)(=O)NCC(=O)OCC(=O)N(C)Cc2ccccc2)cc1[N+](=O)[O-]
inactive: Potency [1] | Potency [2] | Potency [5]

O=c1cc2oc3cc(O)c(O)cc3c(-c3ccccc3[N+](=O)[O-])c-2cc1O
inactive: Potency [2] | Potency [3] | Potency [4]
active: Potency [1] 10.7 µM

Cc1ccccc1-c1ccc2ncnc(N3CCOCC3)c2c1
inactive: Potency [6] > 11.4 µM | activity change, negative = inhibition [7] -27.7% | activity change, negative = inhibition [9] 20.5% | Potency [10] > 46 µM | Potency [11] > 46 µM | Potency [12] | activity change, negative = inhibition [13] -24.2% [at 2.29 µM] | Potency [14] | Potency [16] | Potency [1] | Potency [2] | Potency [3]
active: Potency [8] 1.26 µM | Potency [15] 1.58 µM

CCOC(=O)C(Cc1ccc(Cl)cc1Cl)c1ccno1 (centres undefined)
inactive: Potency [1] | Potency [2] | Potency [3] | Potency [4]

O=C(NCc1ccc(F)cc1)c1cccc2c1C(=O)c1ccc(N3CCOCC3)cc1S2(=O)=O
active: Potency [2] 56.2 µM | Potency [3] 89.1 µM | Potency [4] 56.2 µM
inactive: Potency [1]

O=C(O)/C(CC(=O)c1ccc(Cl)cc1)=N/Nc1ccc([N+](=O)[O-])cc1[N+](=O)[O-]
inactive: Potency [2] | Potency [3] | Potency [4]
active: Potency [1] 75.7 µM

CCCCCCOC(=O)C(C#N)c1nc2ccccc2nc1N1CCCCC1 (centres undefined)
inactive: Potency [1] | Potency [2] | Potency [5]

O=C(CN1CCCCC1)Nc1cc(Cl)ccc1Oc1ccccc1
inactive: Potency [1] | Potency [2] | Potency [3] | Potency [4]

COc1ccc(C(=S)N2CCOCC2)cc1OC(=O)c1ccccc1Cl
inactive: Potency [1] | Potency [2] | Potency [5]

Cc1cc(C)c2nc(N3C(=O)C(O)=C(C(=O)c4ccco4)C3c3cccc(O)c3)sc2c1 (centres undefined)
active: Potency [1] 26.9 µM
inactive: Potency [2] | Potency [3] | Potency [4]

CCOCCCn1c(=N)c(S(=O)(=O)c2ccccc2)cc2c(=O)n3cc(C)ccc3nc21
inactive: Potency [1] | Potency [2] | Potency [3] | Potency [4]

COc1ccc(C2CC2/C(=N/O)c2ccccn2)cc1 (centres undefined)
inactive: Potency [1] | Potency [2] | Potency [3] | Potency [4]

CN(C)c1ccc(/C=C/c2c3c(nc4ccccc24)CCCC3)cc1
inactive: Potency [1] | Potency [2] | Potency [5]

Oc1ccc2ccccc2c1-c1sc(Nc2ccccc2)n[n+]1-c1ccc(F)cc1
inactive: Potency [2] | Potency [3] | Potency [4]
active: Potency [17] 10.3 µM | Potency [1] 19 µM

CC(=O)NC(c1ccc(Cl)cc1)c1ccc2cccnc2c1O (centres undefined)
inactive: Potency [1] | Potency [2] | activation [3] -1.77% [at 17.1 µM, percent relative to cAMP agonist control] | activation [4] 6.93% [at 30.8 µM]

COC(=O)/N=C(/Cc1ccc(OC)cc1)c1ccc(OC)cc1
inactive: Potency [1] | Potency [2] | Potency [3] | Potency [4]

O=C(O)Cc1ccc(C(=O)c2ccc(Cl)cc2Cl)s1
inactive: Potency [1] | Potency [2] | Potency [3] | Potency [4]

COc1cc2c(cc1OC)C(c1cccc(Cl)c1)CC(=O)N2 (centres undefined)
inactive: Potency [1] | Potency [2] | Potency [5] | Potency [18]

COC(=O)C1=C(C)N(c2ccc(OC)cc2)C(C)=C(C(=O)OC)C1c1ccccc1
inactive: Potency [1] | Potency [2] | Potency [5] | Potency [18]

CCOc1ccccc1N1CCN(C(=O)c2cc3c(s2)CCC3)CC1
inactive: Potency [1] | Potency [2] | Potency [5] | Potency [18]

CCCCCCn1c(=O)[nH]c2nc3cc(N)c(C)cc3nc2c1=O
active: Potency [2] 112 µM
inactive: Potency [1] | Potency [5] | Potency [18]
